According to PubChem BioAssay AID1159580 (chemical genetic matrix, 2015):
Where “and” joins values, the source holds several entries; their conditions need not be identical. Identical values can stand only once. Among all 5,500 compounds or so, about 2,000 (36%) were called active. Roughly 18% stayed inconclusive and do not appear here. Cut-off read from the data, not from the text of the source: active = normalized growth mostly below about 0.91 (no sharp cut-off); inconclusive = no clear call, values can overlap the other calls; inactive = mostly above about 0.92. This is one part of the list.

Assay: chemical genetic growth profiling, strain panel (AID 1159580);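 note: tested at 20 µM; growth read once vehicle control cultures reached saturation at 30 °C; 1 = growth at the plate median or of vehicle wells; lower values mean less growth of the strain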
Conditions: S. cerevisiae deletion strains, growth OD

Measured: normalized growth

CN(C)CCOC(c1ccc(Cl)cc1)c1ccccn1 (centres undefined)
inactive: locus YAL021C, strain ccr4, stronger effect = lower value 1.04 | locus YAL026C, strain drs2, stronger effect = lower value 1.05 | locus YAL030W, strain snc1, stronger effect = lower value 1.03 | locus YBL061C, strain skt5, stronger effect = lower value 1.04 | locus YBR009C, strain hhf1, stronger effect = lower value 1.02 | locus YBR021W, strain FUR4, stronger effect = lower value 0.966 | locus YBR023C, strain chs3, stronger effect = lower value 1.03 | locus YBR171W, strain sec66, stronger effect = lower value 1.02 | locus YBR229C, strain ROT2, stronger effect = lower value 1 | locus YBR231C, strain swc5, stronger effect = lower value 1.01 | locus YBR279W, strain paf1, stronger effect = lower value 1.02 | locus YCL011C, strain gbp2, stronger effect = lower value 1.01 | locus YCL016C, strain dcc1, stronger effect = lower value 1.01 | locus YCL029C, strain bik1, stronger effect = lower value 0.999 | locus YCL069W, strain vba3, stronger effect = lower value 1.02 | locus YCR088W, strain abp1, stronger effect = lower value 1.01 | locus YDL005C, strain med2, stronger effect = lower value 1.03 | locus YDL035C, strain GPR1, stronger effect = lower value 0.978 | locus YDL040C, strain nat1, stronger effect = lower value 1.02 | locus YDL074C, strain BRE1, stronger effect = lower value 1.03 | locus YDL101C, strain DUN1, stronger effect = lower value 1.04 | locus YDL185W, strain tfp1, stronger effect = lower value 1 | locus YDL192W, strain arf1, stronger effect = lower value 1.01 | locus YDR001C, strain nth1, stronger effect = lower value 1.02 | locus YDR069C, strain doa4, stronger effect = lower value 1.03 | locus YDR101C, strain arx1, stronger effect = lower value 1.01 | locus YDR137W, strain rgp1, stronger effect = lower value 1.01 | locus YDR159W, strain sac3, stronger effect = lower value 1.02 | locus YDR162C, strain NBP2, stronger effect = lower value 0.975 | locus YDR195W, strain ref2 1.02 | locus YDR297W, strain sur2, stronger effect = lower value 1.03 | locus YDR318W, strain mcm21, stronger effect = lower value 0.998 | locus YDR334W, strain swr1, stronger effect = lower value 1.01 | locus YDR335W, strain msn5, stronger effect = lower value 1.03 | locus YDR388W, stronger effect = lower value 1.01 | locus YDR392W, strain spt3, stronger effect = lower value 1.01 | locus YDR502C, strain sam2, stronger effect = lower value 1.03 | locus YEL003W, strain gim4, stronger effect = lower value 1.01 | locus YEL037C, strain rad23, stronger effect = lower value 1.02 | locus YEL061C, strain CIN8 (second series), stronger effect = lower value 1.02 | locus YEL061C, strain CIN8, stronger effect = lower value 1.01 | locus YER015W, strain faa2, stronger effect = lower value 1.04 | locus YER016W, strain bim1, stronger effect = lower value 0.997 | locus YER110C, stronger effect = lower value 1.02 | locus YER111C, strain swi4, stronger effect = lower value 1.03 | locus YER155C, strain BEM2 (second series), stronger effect = lower value 1.02 | locus YER155C, strain BEM2, stronger effect = lower value 1.02 | locus YER167W, strain BCK2, stronger effect = lower value 0.99 | locus YFR010W, strain ubp6, stronger effect = lower value 1.03 | locus YGL078C, strain dbp3, stronger effect = lower value 0.998 | locus YGL086W, strain mad1, stronger effect = lower value 1.01 | locus YGL167C, strain pmr1, stronger effect = lower value 1.01 | locus YGL173C, strain kem1, stronger effect = lower value 1.02 | locus YGL227W, strain vid30, stronger effect = lower value 1.03 | locus YGL240W, strain doc1, stronger effect = lower value 1.04 | locus YGL248W, strain PDE1, stronger effect = lower value 1.04 | locus YGL253W, strain hxk2, stronger effect = lower value 1.03 | locus YGR078C, strain PAC10, stronger effect = lower value 1.02 | locus YGR135W, strain pre9, stronger effect = lower value 1 | locus YGR229C, strain SMI1, stronger effect = lower value 0.983 | locus YGR252W, strain gcn5, stronger effect = lower value 0.947 | locus YHR013C, strain ard1, stronger effect = lower value 1.01 | locus YHR027C, strain rpn1, stronger effect = lower value 1.02 | locus YHR030C, strain SLT2, stronger effect = lower value 1 and 1.02 | locus YHR079C, strain IRE1 (second series), stronger effect = lower value 1.01 | locus YHR079C, strain IRE1, stronger effect = lower value 1 | locus YHR094C, strain hxt1, stronger effect = lower value 1.01 | locus YHR129C, strain ARP1, stronger effect = lower value 1.01 | locus YHR142W, strain chs7, stronger effect = lower value 1.02 | locus YHR200W, strain rpn10, stronger effect = lower value 1.01 | locus YIL066C, strain RNR3, stronger effect = lower value 0.957 | locus YIL073C, strain SPO22, stronger effect = lower value 1 | locus YIL125W, strain kgd1, stronger effect = lower value 0.995 | locus YIR030C, strain dcg1, stronger effect = lower value 1.03 | locus YJL092W, strain hpr5, stronger effect = lower value 1.02 | locus YJL095W, strain BCK1 (second series), stronger effect = lower value 1.01 | locus YJL095W, strain BCK1, stronger effect = lower value 1.07 and 1 | locus YJL115W, strain asf1, stronger effect = lower value 1.02 | locus YJL129C, strain trk1, stronger effect = lower value 1.05 | locus YJL134W, strain LCB3, stronger effect = lower value 1.01 | locus YJL154C, strain vps35, stronger effect = lower value 1.02 | locus YJL164C, strain tpk1, stronger effect = lower value 1 | locus YJL166W, strain qcr8, stronger effect = lower value 1.03 | locus YJL168C, strain set2, stronger effect = lower value 1.02 | locus YJL187C, strain SWE1 (second series), stronger effect = lower value 1.04 | locus YJL187C, strain SWE1, stronger effect = lower value 1.01 | locus YJR043C, strain POL32, stronger effect = lower value 0.968 | locus YJR066W, strain TOR1, stronger effect = lower value 0.981 | locus YJR075W, strain HOC1, stronger effect = lower value 1.03 | locus YKL009W, strain mrt4, stronger effect = lower value 1.02 | locus YKL068W, stronger effect = lower value 0.997 | locus YKL085W, strain MDH1 (second series), stronger effect = lower value 0.989 | locus YKL085W, strain MDH1, stronger effect = lower value 0.989 | locus YKL160W, strain elf1, stronger effect = lower value 1.02 | locus YKL190W, strain CNB1, stronger effect = lower value 1 | locus YKR001C, strain vps1, stronger effect = lower value 1 | locus YKR026C, strain gcn3, stronger effect = lower value 1.03 | locus YKR091W, strain srl3, stronger effect = lower value 1.02 | locus YLL001W, strain dnm1, stronger effect = lower value 1.03 | locus YLL026W, stronger effect = lower value 1.03 | locus YLL041C, strain sdh2, stronger effect = lower value 1.02 | locus YLR027C, strain aat2, stronger effect = lower value 1.03 | locus YLR039C, strain RIC1, stronger effect = lower value 1.02 | locus YLR058C, strain SHM2, stronger effect = lower value 1.01 | locus YLR102C, strain apc9, stronger effect = lower value 1.01 | locus YLR113W, strain HOG1, stronger effect = lower value 0.987 | locus YLR221C, strain rsa3, stronger effect = lower value 1.01 | locus YLR258W, strain gsy2, stronger effect = lower value 1.01 | locus YLR262C, strain YPT6 (second series), stronger effect = lower value 1.04 | locus YLR262C, strain YPT6, stronger effect = lower value 1.05 | locus YLR268W, strain sec22, stronger effect = lower value 1 | locus YLR320W, strain mms22, stronger effect = lower value 1 | locus YLR330W, strain CHS5, stronger effect = lower value 1.01 | locus YLR342W, strain FKS1 (second series), stronger effect = lower value 0.95 | locus YLR342W, strain FKS1, stronger effect = lower value 1.04 | locus YLR357W, strain rsc2, stronger effect = lower value 1.06 | locus YLR370C, strain arc18, stronger effect = lower value 1.01 | locus YLR371W, strain rom2, stronger effect = lower value 1 | locus YLR384C, strain iki3, stronger effect = lower value 1.03 | locus YLR418C, strain cdc73, stronger effect = lower value 1.07 | locus YML016C, strain PPZ1, stronger effect = lower value 1.01 | locus YML032C, strain rad52, stronger effect = lower value 0.998 | locus YML120C, strain ndi1, stronger effect = lower value 1.02 | locus YML124C, strain tub3, stronger effect = lower value 1 | locus YMR058W, strain fet3, stronger effect = lower value 1.03 | locus YMR078C, strain ctf18, stronger effect = lower value 1.01 | locus YMR125W, strain sto1, stronger effect = lower value 1.01 | locus YMR129W, stronger effect = lower value 1.03 | locus YMR205C, strain PFK2, stronger effect = lower value 1.03 | locus YMR223W, strain ubp8, stronger effect = lower value 0.998 | locus YMR231W, strain pep5, stronger effect = lower value 1.03 | locus YMR307W, strain GAS1, stronger effect = lower value 0.976 | locus YNL067W, strain RPL9B, stronger effect = lower value 1.06 | locus YNL071W, strain lat1, stronger effect = lower value 1.01 | locus YNL183C, strain NPR1, stronger effect = lower value 0.941 | locus YNL209W, strain ssb2, stronger effect = lower value 1.02 | locus YNL233W, strain BNI4, stronger effect = lower value 1.04 | locus YNL248C, strain rpa49, stronger effect = lower value 1.04 | locus YNL250W, strain rad50, stronger effect = lower value 1.02 | locus YNL271C, strain bni1, stronger effect = lower value 1.03 | locus YNL298W, strain CLA4, stronger effect = lower value 0.994 | locus YNL307C, strain MCK1, stronger effect = lower value 1.01 | locus YNL322C, strain KRE1 (second series), stronger effect = lower value 1.03 | locus YNL322C, strain KRE1, stronger effect = lower value 1.01 | locus YNR049C, strain mso1, stronger effect = lower value 1.02 | locus YNR052C, strain pop2, stronger effect = lower value 1.01 | locus YOL012C, strain htz1 0.873 | locus YOL147C, strain pex11, stronger effect = lower value 1.01 | locus YOR001W, strain rrp6, stronger effect = lower value 1.04 | locus YOR061W, strain CKA2, stronger effect = lower value 1.01 | locus YOR069W, strain VPS5, stronger effect = lower value 1.01 | locus YOR070C, strain gyp1, stronger effect = lower value 1.01 | locus YOR080W, strain dia2, stronger effect = lower value 1.02 | locus YOR083W, strain WHI5, stronger effect = lower value 1.03 | locus YOR106W, strain vam3, stronger effect = lower value 1.03 | locus YOR136W, strain idh2, stronger effect = lower value 1.01 | locus YOR144C, strain elg1, stronger effect = lower value 1 | locus YOR184W, strain ser1, stronger effect = lower value 0.997 | locus YOR231W, strain MKK1, stronger effect = lower value 0.996 | locus YOR265W, strain rbl2, stronger effect = lower value 1.02 | locus YOR270C, strain vph1, stronger effect = lower value 1.05 | locus YOR290C, strain snf2, stronger effect = lower value 1 | locus YOR316C, strain cot1, stronger effect = lower value 1.01 | locus YPL051W, strain arl3, stronger effect = lower value 1.03 | locus YPL055C, strain LGE1, stronger effect = lower value 0.976 | locus YPL078C, strain atp4, stronger effect = lower value 1.02 | locus YPL106C, strain sse1, stronger effect = lower value 0.993 | locus YPL240C, strain hsp82, stronger effect = lower value 1.01 | locus YPL256C, strain CLN2, stronger effect = lower value 1 | locus YPR119W, strain clb2, stronger effect = lower value 1.01 | locus YPR141C, strain kar3, stronger effect = lower value 1.01 | locus YPR163C, strain tif3, stronger effect = lower value 1 | locus YPR167C, strain met16, stronger effect = lower value 1 | strain wtn01, stronger effect = lower value 0.995
